Source: the OligoGym collection
Also: reference of the scale not given here.

These sequences were tested against RABGEF1 (assay: pooled miR-30 sensor sort-seq; sequence = guide strand). Details: shRNA.
Sequence TTCTTCAATGCTTAGATCCCTT has a sensor-assay potency score (higher = more potent) of -0.412. With TTGAATGGCAAGATCTTTCTTC the sensor-assay potency score (higher = more potent) was 0.743. For TTCTTTTCTTCAAACTTGGAGA, the sensor-assay potency score (higher = more potent) was -0.783. With TTCATTAACAGGGACACACAGC the sensor-assay potency score (higher = more potent) was -0.293. TTATCTTCTCGACTCTTTCTGG gave a sensor-assay potency score (higher = more potent) of -0.279. Work on TTTCTTGCACAGGAGATCCGAT yielded a sensor-assay potency score (higher = more potent) of -0.404. With TTAGTTACATTCTAGATCCCAA the sensor-assay potency score (higher = more potent) was 0.187.

Each sequence was assayed against RAD18 in the same assay as above. Details: shRNA.
TTTCATTGAGTTTACTAGCTTC showed a sensor-assay potency score (higher = more potent) of 0.211. TTTCCTTCTTCTCTTCGCGTGA was tested, and the sensor-assay potency score (higher = more potent) was -0.0825. With TTTTGTGAACAGAACTTCTGAG the sensor-assay potency score (higher = more potent) was 0.451. In the case of TTTGTGAACAGAACTTCTGAGG, the sensor-assay potency score (higher = more potent) was -0.395. In the case of TTTTCTTTTATCAACAACTCTG, the sensor-assay potency score (higher = more potent) was 0.0462. For TTTATCAACAACTCTGATGTAG, the sensor-assay potency score (higher = more potent) was 1.04. TAGAATTTAGCATCTTTCCTTG showed a sensor-assay potency score (higher = more potent) of -0.0135. For TATAAATAGAAAATCTATCTGT, the sensor-assay potency score (higher = more potent) was 0.122. Work on TTTTCTAGCCTGATCCACCAGA yielded a sensor-assay potency score (higher = more potent) of -0.673. In the case of TTCTGTGTCTTGAAGATCGTTT, the sensor-assay potency score (higher = more potent) was 0.506. With TACTTTGACAGCAAGATTCTTT the sensor-assay potency score (higher = more potent) was 0.474.

What follows are sequences tested against RAD54L in the same assay as above. Details: shRNA.
For TTAACAAAATGTACCAAGCTGA, the sensor-assay potency score (higher = more potent) was -0.415. TTCTTGATGATTTTCTCCCAGA was tested, and the sensor-assay potency score (higher = more potent) was -0.985. With TTCTTAATGGACATCGTGCCAT the sensor-assay potency score (higher = more potent) was -0.43. For TTGATTGGTTAGCTGACTCAAA, the sensor-assay potency score (higher = more potent) was -0.506. With TTCATGCTGACTGCTGTCCAGA the sensor-assay potency score (higher = more potent) was -1.19. For TTGTCTCAGAAACCTCTTGTAT, the sensor-assay potency score (higher = more potent) was -1.26. TTCTTTTGACCATCTCGCCAGA was tested, and the sensor-assay potency score (higher = more potent) was -0.96. In the case of TAGATATAGCAAGTCTTCTTTT, the sensor-assay potency score (higher = more potent) was -1.02. Sequence TTACAAAGCTTCTTTAGCGAGG has a sensor-assay potency score (higher = more potent) of -0.517. Sequence TTGACCATCTCGCCAGACCCGG has a sensor-assay potency score (higher = more potent) of -1.03. For TTGCACTCTGGACTCTGGCGTA, the sensor-assay potency score (higher = more potent) was -0.761. TCTTGTATAACTCAGTCTGAAG gave a sensor-assay potency score (higher = more potent) of -1.48.

What follows are sequences tested against RAD9A in the same assay as above. Details: shRNA.
With TACAGTGACAGCCAGCTGGGGC the sensor-assay potency score (higher = more potent) was -0.774. With TTTTTCCACCGTCTTCTCCAGC the sensor-assay potency score (higher = more potent) was -1.2. TGTGCTGTGAGCCTGGAGCTGA showed a sensor-assay potency score (higher = more potent) of -0.559. Sequence TTCATCAGGATCTTACAGCGCA has a sensor-assay potency score (higher = more potent) of 0.0418. Work on TGAATCAATAGCAGCGTCCAGT yielded a sensor-assay potency score (higher = more potent) of -0.732. TCACATCTAAGACACTGCCTGG was tested, and the sensor-assay potency score (higher = more potent) was -0.534. For TTTACAGTGACAGCCAGCTGGG, the sensor-assay potency score (higher = more potent) was -1.03. In the case of TTAATGAATCAATAGCAGCGTC, the sensor-assay potency score (higher = more potent) was -0.585. TTCCTTAGGAAGGTGAGCCTGA was tested, and the sensor-assay potency score (higher = more potent) was 0.111. For TCATTGGCAAAGTCGTCCGGGT, the sensor-assay potency score (higher = more potent) was -0.913.
